Screens as filed in PubChem BioAssay.
DT40 TDP1 CPT: qHTS for Inhibitors of human tyrosyl-DNA phosphodiesterase 1 (TDP1): qHTS in cells in presence of CPT; chicken DT40 Tdp1-/-;hTDP1 cells + 20 nM CPT, ATP luminescence, 48 h; Potency, µM (titrated, usually from 46.2 µM), for inactives: at the highest dose activity change, negative = growth inhibition, usual class: inhibitors; actives 12% (n = 420,000); AID 686979, 2013; further: on the % scale 0 is the no-effect control and ±100 the full control effect; nearly all actives have a fitted effect of over 55% in size
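Chicken DT40 Tdp1-/- cells stably complemented with human TDP1 were seeded at 400 cells/well in medium containing 20 nM camptothecin, exposed to pin-transferred compounds, and grown at 37 °C for at least 48 hr. Viability was read as ATP luminescence.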
HepG2 viability: qHTS for Inhibitors of TGF-b: Cytotox Counterscreen. Potency, µM (titrated, usually from 46.1 µM), without a hit: at the top dose activity change, negative = cytotoxicity, hits mostly cytotoxic. actives 0.76% (n = 410,000). AID 588856, 2011. HepG2 CAGA-GFP viability, ATP luminescence, 18 h
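HepG2 CAGA-GFP cells (1000/well, DMEM with 1% FBS) received compound, then TGF-beta at 500 pg/mL final, and were incubated 18 hours at 37 degrees C. Viability was read by CellTiter-Glo luminescence. Media-only wells were set as complete cell-killing and DMSO as no toxicity.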
TDP1 cell noCPT: qHTS for Inhibitors of human tyrosyl-DNA phosphodiesterase 1 (TDP1): qHTS in cells in absence of CPT | DT40 Tdp1-/- hTDP1 cells, no CPT, ATP luminescence, 48 h | Potency, µM (titrated, usually from 46.2 µM), for inactives: at the top dose activity change, negative = growth inhibition, hits mostly inhibitors | actives 15% (n = 420,000); further: on the % scale 0 is the no-effect control and ±100 the full control effect; nearly all actives have a fitted effect of over 55% in size
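Readout: luminescence from CellTiter-Glo after 30 min in the dark at RT. Cells: DT40 Tdp1-/- with stable hTDP1, 400/well. Exposure: compounds alone, ≥48 hr, 37 °C.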
HT1080 IDH1KD tx: qHTS for induction of synthetic lethality in tumor cells producing 2HG: qHTS for the HT-1080-IDH1KD cell line. HT-1080 IDH1 knockdown viability, ATP luminescence, 48 h. Potency, µM (highest dose often 46.1 µM), without a hit: at the highest dose activity, negative = toxicity, actives largely listed as cytotoxic. AID 686971, 2013. actives 2% (n = 360,000);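 further: 0% = DMSO wells and -100% = cell-free medium wells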
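Viability of IDH1-knockdown HT-1080 fibrosarcoma cells was assessed by CellTiter-Glo after 48 h at 37 °C with titrated compound; concentration-effect curves were classified by fit quality and response size.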
HT1080-NT tox: qHTS for induction of synthetic lethality in tumor cells producing 2HG: qHTS for the HT-1080-NT fibrosarcoma cell line; Potency, µM (titrated, usually from 46.1 µM), without a hit: at the highest dose activity, negative = less viability, actives largely listed as cytotoxic; actives 1.6% (n = 360,000); AID 686970, 2013; HT-1080-NT fibrosarcoma viability, CellTiter-Glo ATP luminescence, 48 h;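 further: NT is the 2HG producing partner of a matched IDH1 knockdown line; 0% = DMSO-treated cells and -100% = media-only wells without cells; nearly all actives have a fitted effect of over 55% in size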
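750 cells/well, RPMI + 5% FBS; 2 h settle, compound pin-transfer, 48 h at 37 degrees C. CellTiter-Glo 10 min RT, luminescence. Normalized to DMSO and media-only wells.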
TGFb SMAD3 inh: qHTS for Inhibitors of TGF-b; Potency, µM (titrated, usually from 46.1 µM), without a hit: top-dose activity, negative = inhibition, most hits filed as inhibitors; HepG2 CAGA-GFP TGF-b/SMAD3 reporter, GFP fluorescence, 18 h; TGF-beta stimulated, 500 pg/mL final; actives 1.2% (n = 410,000); AID 588855, 2011; further: on the % scale 0 is the no-effect control and ±100 the full control effect; nearly all actives have a fitted effect of over 65% in size
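Per well, imaged GFP fluorescence of HEPG2 CAGA-GFP cells gives the signal; cells get compound, then TGF-beta (500 pg/mL final), 18 h at 37 degrees C; %Activity versus -TGF-beta and +DMSO controls.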
* = called active by the depositor; ? = inconclusive; · = no result given; ! = a repeat was not active; [ ] = another dose, or the depositor's remark. Most compounds without a hit are left out; they make up all but 17% or so of the library. The call rests on the fitted dose curve; in most records, active means well fitted curve in the direction sought with a large enough effect; inconclusive means small, poorly fitted or top-dose-only effect, or another doubt; inactive means no such curve, though single readings can be large; an effect the other way counts as inactive or inconclusive. Potency means the concentration at half of the fitted maximal effect.

SMILES | DT40 TDP1 CPT | HepG2 viability | TDP1 cell noCPT | HT1080 IDH1KD tx | HT1080-NT tox | TGFb SMAD3 inh
Cc1[nH]nc(C(=O)NN=Cc2ccccc2Cl)c1N=NN(C)C | 9.2µM* | 20µM* | 6.51µM* | 23.1µM* | 20.6µM* | 10µM*
COc1ccc(-n2nc3c(N4CCC(C(=O)NC5CCCCC5)CC4)nnc(C)c3c2C)cc1 | 13µM*! | -0.5% | 14.6µM*! | -2.0% | -0.8% | 1.8%
COc1cccc(CN(C)CCCn2cnc3c(SC)ncnc32)c1 | -14.8% | -50.6% | -2.3% | 1.1% | -5.5% | -21.5%
Cc1ccc(S(=O)(=O)N2CCC(=O)N([C@H](COCc3cccc(Cl)c3)Cc3ccccc3)CC2)cc1 | ? | · | 20.6µM* | -9.4% | -6.3% | ·
COc1ccc(C(=O)N/N=C(\C)CC(=O)Nc2cccc(C(F)(F)F)c2)cc1 | 9.1% | 1.4% | ? | -22.5% | -19.3% | ?
CCC(=O)Nc1cccc(C2=NOC3(C2)C[C@@H](C(N)=O)N(C(=O)c2ccccc2C(=O)c2ccccc2)C3)c1 (some centres undefined) | 1.1% | -10.9% | 13.3% | 1.2% | 5.0% | -3.8%
N#CC1=C(N)Oc2c(oc(CO)cc2=O)C1c1ccsc1 (centres undefined) | 1.3% | 4.4% | 5.8% | -5.5% | -0.3% | -1.5%
COc1ccccc1N1CCN(CCCNC(=O)c2cnn(-c3cccc(Cl)c3)c2C2CCN(C(=O)OC(C)(C)C)CC2)CC1 | 9.2µM* | 12.6µM* | 7.31µM* | · | · | 12.6µM*
CCC(C)C(NC(=O)C1CCC(C)CC1)C(=O)NC(C(=O)OC)C(C)C (centres undefined) | -14.6% | -1.8% | ? | -2.0%[9.24 µM] | -2.0% | -14.8%
Cc1ccc(CCNC(=O)C2COc3ccccc3C2)cc1 (centres undefined) | ? | -21.2% | -22.3% | · | · | ?
C1=Cc2ccccc2/C1=C\c1ccc2c(c1)OCO2 | -23.7% | -26.2% | -36.8% | · | · | -9.6%
COC(=O)c1c(C)[nH]c(C(=O)OCC(=O)c2c(N)n(CC(C)C)c(=O)n(C)c2=O)c1C | ? | -3.5% | 14.6µM* | -12.6% | -17.3% | -17.8%
CCOc1ccc(CNC(=O)C2CCN(C(=O)N3CC(C)Oc4ccccc43)CC2)cc1 (centres undefined) | ? | -34.6% | ? | -0.4% | 15.8% | -14.3%
O=C(NCc1ccc(Cl)cc1)c1ccc(NC(=O)N2CC3CCCN3c3ccccc32)cc1 (centres undefined) | 16.4µM* | 2.2% | 18.4µM* | · | · | -7.5%
COc1cc(OC)c(N(C)S(=O)(=O)c2cccc(C(=O)OCc3c(C)noc3C)c2)cc1Cl | ? | -17.0% | 23.1µM* | -15.3% | -13.3% | -4.5%
CC1C(O)=C(c2nc3ccccc3[nH]2)C(=N)N1c1ccccc1 (centres undefined) | ? | -10.0% | 20.6µM* | ? | ? | -20.8%
COc1cc(C(O)c2nc(-c3ccccc3)cs2)ccc1F (centres undefined) | 7.31µM* | -13.9% | 6.51µM* | -76.8% | ? | -2.5%
CC(C)c1ccccc1-n1c(SCC(=O)N2CCN(c3ccccc3)CC2)nnc1-c1cccnc1 | 16.4µM* | -3.1% | 23.1µM* | ? | ? | -0.2%
